# Screens as filed in PubChem BioAssay.
# A selection: hits, their analogues and other compounds. The true share with any hit is near 2.4%.
# DNA Pol III inh – inhibitors of bacterial DNA polymerase III holoenzyme. 0.25% of 71,000 active. reconstituted DNA polymerase III holoenzyme replication, biochemical. Potency, µM (doses to about 57.1 µM)
#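 Reconstituted *E. coli* holoenzyme (0.35 nM Pol III, 1 nM beta, 154 nM SSB, 2 nM primase) was preincubated with compound for 15 min at RT. Synthesis on 1.4 nM ssM13Gori ran 35 min, then was stopped with PicoGreen/EDTA and read as dsDNA fluorescence.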
# ALOX15 inhib – inhibitors of human 15-lipoxygenase (ALOX15) | P16050 | purified 15hLO-1, xylenol orange hydroperoxide absorbance | Potency, µM (highest dose often 57.1 µM), hits mostly inhibitors | 1.4% of 74,000 active | AID 887; note: nearly all actives have a fitted effect of over 55% in size
# Target sequence (P16050 whole entry, looked up): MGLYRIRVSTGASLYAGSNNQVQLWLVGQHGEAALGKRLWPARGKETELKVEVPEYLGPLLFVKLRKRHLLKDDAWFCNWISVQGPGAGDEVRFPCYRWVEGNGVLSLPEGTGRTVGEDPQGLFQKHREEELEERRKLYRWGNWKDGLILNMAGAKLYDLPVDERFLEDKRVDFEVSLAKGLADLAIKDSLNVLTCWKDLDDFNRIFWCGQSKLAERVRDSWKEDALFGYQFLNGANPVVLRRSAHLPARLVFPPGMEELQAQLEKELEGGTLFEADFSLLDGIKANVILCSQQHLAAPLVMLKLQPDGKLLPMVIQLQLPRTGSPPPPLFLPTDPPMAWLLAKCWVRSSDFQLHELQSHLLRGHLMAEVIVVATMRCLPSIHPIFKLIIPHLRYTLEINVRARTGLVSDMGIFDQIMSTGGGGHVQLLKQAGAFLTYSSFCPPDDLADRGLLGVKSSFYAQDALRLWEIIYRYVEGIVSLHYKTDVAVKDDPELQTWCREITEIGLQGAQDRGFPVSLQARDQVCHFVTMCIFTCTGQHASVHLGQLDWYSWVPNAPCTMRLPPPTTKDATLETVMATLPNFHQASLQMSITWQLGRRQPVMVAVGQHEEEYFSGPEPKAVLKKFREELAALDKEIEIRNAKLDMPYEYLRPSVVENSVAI
#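 Hydroperoxide formed from arachidonic acid (50 uM) by purified human 15hLO-1 (40 nM) oxidizes ferrous iron, and the ferric-xylenol orange complex is read at 573 versus 405 nm. Compounds were preincubated 15 min; reaction ran 6 min at room temperature.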
# YjeE inh – inhibitors of E. coli YjeE (TsaE); P0AF67; purified YjeE enzyme, qHTS inhibition assay; Potency, µM; 0.05% of 71,000 active; AID 605
#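 Fluorescence polarization of a BODIPY Texas Red–ADP probe (2 uM) bound to purified YjeE (10 uM) was read after 15 min room-temperature incubation with compounds. Loss of polarization marks inhibitors; ADP serves as titrated control.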
# BRCT PPI red – BRCT-phosphoprotein interaction inhibition (red fluorophore); P38398; BRCT-phosphopeptide binding, red fluorescence polarization; Potency, µM (titrated, usually from 76.9 µM), hits mostly inhibitors; 0.03% of 75,000 active
#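 Rhodamine-labelled pBACH1 10-mer (100 nM) bound to BRCT domain (100 nM) at pH 7.3; compounds incubated 12 min room temperature, polarization read. Free peptide defines full inhibition; unlabelled decapeptide titrated as control.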
# BRCT PPI green – blocks human BRCA1 BRCT binding to phosphopeptide, green readout | P38398 | BRCA1 BRCT-phosphopeptide binding, green fluorescence polarization | Potency, µM (titrated, usually from 76.9 µM), actives largely listed as inhibitors | 0.05% of 75,000 active | AID 875
#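 Fluorescence polarization: His-tagged BRCT (~35 kDa BRCA1 C-terminus, 250 nM) bound to 100 nM fluorescein-labeled phosphorylated 10-aa BACH1 peptide, pH 7.3 phosphate buffer with DTT and Tween 20. Compounds incubated 12 min at room temperature; inhibition read as lowered polarization.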
# ERK AVP block – blocks ERK signaling stimulated by vasopressin | HEK293-V1b, vasopressin-stimulated pERK AlphaScreen | Potency, µM (series often up to 57.5 µM), actives largely listed as inhibitors | 0.99% of 72,000 active; note: nearly all actives have a fitted effect of over 55% in size
#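 V1b-HEK293 cells; cpd 30 min 37C; 25 nM vasopressin 5 min; lyse 10 min; AlphaScreen beads 5 hr RT. Normalized to DMSO basal and 25 nM vasopressin; AC50 by Hill fit.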
# Hits are given with their value; i = inactive; ? = inconclusive; nt = no result shown; ! = not active in a repeat; [ ] = another dose, or the depositor's remark. Calls come from the whole dose curve; as a rule, active = well fitted curve in the direction sought with a large enough effect; inconclusive = small, poorly fitted or top-dose-only effect, or another doubt; inactive = no such curve, though single readings can be large; an effect the other way counts as inactive or inconclusive.
SMILES,DNA Pol III inh,ALOX15 inhib,YjeE inh,BRCT PPI red,BRCT PPI green,ERK AVP block
CC(C)CCCC1(C)C=Cc2c(O)c3c(c(CCC(C)C)c2O1)OC12C(CC4CC1C(C)(C)OC2(CCC(C)C(=O)O)C4O)C3=O (centres undefined),nt,?,nt,i,i[3.08 µM],i
Cc1ccc(C2(c3ccc(C)c(O)c3C)CCN(C)CC2)c(C)c1O,i[11.4 µM],i[11.4 µM],i,i[15.4 µM],i[15.4 µM],i[11.5 µM]
Cc1ccccc1C1=NCC(=O)N(CC(=O)NCc2ccco2)c2sc3c(c21)CCCC3,i,25µM,i,i,i,i
C=C(Cl)Cl,i,i,i,i,i,i
CC(=O)[C@H]1CC[C@H]2[C@@H]3CCC4=CC(=O)CC[C@]4(C)[C@H]3CC[C@]12C,i,i,i,i,i,?
O=C(OCC#CCSc1nnc(-c2ccccc2)o1)c1ccco1,i,25µM,i,i,i,i
Clc1nc(Cl)nc(Nc2ccccc2Cl)n1,i,i,i,i,i,i
Cc1ccc(NC(=[OH+])c2cc3ccccc3cc2O)c(C)c1.Cc1ccc(NC(=[OH+])c2cc3ccccc3cc2O)c(C)c1.[Ni],i[11.4 µM],4µM,i,i[15.4 µM],i[15.4 µM],i[11.5 µM]
CCCCCCCCC(=O)NCc1ccc(O)c(OC)c1,i,25µM!,i,i,i,i
C[C@]1(C(=O)O)[C@@H]2CC[C@@H](O2)[C@@]1(C)C(=O)O,i,i,i,i,i,7.9µM
C[C@]12CN(CC[N+](C)(C)C)C[C@]1(C)[C@@H]1CC[C@@H]2O1,i[11.4 µM],i[11.4 µM],i,i[15.4 µM],i[15.4 µM],i[11.5 µM]
CC(=O)[O-].CC(=O)[O-].O.O.[Cd+2],0.25µM,nt,?,i,i,i
C[CH2][Hg][S]c1ccccc1C(=O)O,nt,1.3µM,nt,i,i[3.08 µM],10µM
O=C1C=CC(=O)c2c(O)cccc21,nt,2µM,nt,?,i[3.08 µM],?
CC(=O)[O][Hg][c]1ccccc1,i,0.013µM,i,i,i,?
CN(C)[C@@H]1C(=O)C(C(N)=O)=C(O)[C@]2(O)C(=O)C3=C(O)c4c(O)cccc4[C@](C)(O)[C@H]3C[C@@H]12,3.2µM,?,i,?,?,i[11.5 µM]
COc1cc(CNC(=O)CCCC/C=C/C(C)C)ccc1O,i,?,i,i,i,?
CCCCCCn1c(N)c(C(=O)NCCN2CCOCC2)c2nc3ccccc3nc21,i,16µM,i,i,i,i
CC(C)=CCCC1(C)C=Cc2c(O)c3c(c(CC=C(C)C)c2O1)OC12C(=CC4CC1C(C)(C)OC2(C/C=C(/C)C(=O)O)C4=O)C3=O (centres undefined),nt,16µM,nt,i,i[3.08 µM],?
CC(=O)/C=C/c1ccccc1,i,i,i,i,i,i
C#CCN[C@@H](C)Cc1ccccc1,i,i,i,i,i,i
ClCC[N+]12CC[N+](CCCl)(CC1)C2 (tested in a mixture with another compound),i[11.4 µM],i[11.4 µM],i,i[15.4 µM],i[15.4 µM],i[11.5 µM]
CN(C)c1ccc(NC(=O)CN2C(=O)CN=C(c3ccccc3)c3ccccc32)cc1,i,i,i,i,i,i
c1cc2cc(c1)C[n+]1ccc(c3ccccc31)NCc1ccc(cc1)CNc1cc[n+](c3ccccc13)C2,32µM,?,i,i,i,i
C[C@H](CCC(=O)O)[C@H]1CC[C@H]2[C@@H]3CC[C@@H]4C[C@H](O)CC[C@]4(C)[C@H]3CC[C@]12C,?,i,i,i,i,40µM
SMILES,DNA Pol III inh,ALOX15 inhib,YjeE inh,BRCT PPI red,BRCT PPI green,ERK AVP block
Cl.Cl.Cl.Cl.Cl.Cl.N.N.N.N.NNNNN.NNNNN.O.O.[Ru].[Ru].[Ru],?,i,79µM,i,i,?
C=CCOC(C)=O,i,i,i,i,i,i
O=C1C[C@@H]2OCC=C3CN4CC[C@]56c7ccccc7N1[C@H]5[C@@H]2[C@H]3C[C@@H]46,i,nt,i,nt,nt,nt
O=C(O)C(Cl)(Cl)Br,i,i,i,i,i,i
Cc1c(OCC(F)(F)F)ccnc1CS(=O)c1nc2ccccc2[nH]1 (centres undefined),i,25µM!,i,i,i,i
C[C@@H](Cc1ccc2c(c1)OC(C(=O)O)(C(=O)O)O2)NC[C@H](O)c1cccc(Cl)c1,i,i,i,i,i,i
C[C@@]12CCC3C(CCC4=CC(=O)CC[C@]43C)C1CCC2O (some centres undefined),nt,i,nt,i,i,32µM
CNc1ccc2oc(C[C@H]3O[C@]4(CC[C@H]3C)O[C@H]([C@H](C)C(=O)c3ccc[nH]3)[C@H](C)C[C@H]4C)nc2c1C(=O)O,i,i,i,i,i,5µM
CCCCCn1c(N)c(C(=O)NCCN2CCOCC2)c2nc3ccccc3nc21,i,i,i,i,i,i
NC(=O)OCCSc1nnc(-c2cccc(C(N)=S)c2)o1,i,i,i,i,i,i
C=CC(C)=O,i,i,i,i,i,i
CCCCC/C=C\C/C=C\C/C=C\C/C=C\CCCC(=O)O,nt,0.32µM,nt,i,i,i
N#CC(C#N)=Cc1cc(O)c(O)c(O)c1,i,7.9µM,i,i,i,i
CC1CC[C@@]2(OC1)O[C@@H]1[C@@H](O)[C@H]3C4CC[C@H]5C[C@@H](O[C@@H]6O[C@H](CO)[C@H](O[C@@H]7O[C@H](CO)[C@@H](O)[C@H](O[C@@H]8OC[C@@H](O)[C@H](O)[C@H]8O)[C@H]7O[C@@H]7O[C@H](CO)[C@@H](O)[C@H](O[C@@H]8O[C@H](CO)[C@@H](O)[C@H](O)[C@H]8O)[C@H]7O)[C@H](O)[C@H]6O)[C@H](O)C[C@]5(C)C4CC[C@]3(C)[C@H]1[C@@H]2C (some centres undefined),nt,i,nt,i,i,40µM
N[C@@H](Cc1cc(O)c(O)cc1O)C(=O)O,0.4µM,?,i,?,?,i
CC1CC[C@@]2(OC1)OC1C(O)C3C4CC[C@H]5CC(O[C@@H]6O[C@@H](CO)[C@H](OC7OC(CO)C(O)C(OC8OCC(O)C(O)[C@H]8O)[C@@H]7O[C@@H]7OC(CO)[C@H](O)[C@@H](O[C@@H]8OC(CO)C(O)C(O)C8O)C7O)C(O)C6O)C(O)C[C@]5(C)C4CC[C@]3(C)C1C2C (some centres undefined),nt,i,nt,i,i[3.08 µM],?
O=C(O)c1ccccc1-c1c2cc(Br)c(=O)cc-2oc2[c]([Hg])c(O)c(Br)cc12,i,0.25µM,i,1.6µM,0.79µM,16µM!
CC1=NCCc2c1[nH]c1cc(O)ccc21,i,i,i,i,32µM!,i
CC(C)=CCCC1(C)C=Cc2c(O)c3c(c(CC=C(C)C)c2O1)OC12C(=CC4CC1C(C)(C)OC2(C/C=C(/C)C(=O)O)C4O)C3=O (centres undefined),nt,20µM,nt,i,i,5µM
COc1ccc2c(c1)CC1(CN2C)C(=O)NC(=O)N(CCc2ccccc2)C1=O (centres undefined),i,16µM,i,i,i,i
